PubChem BioAssay AID1159580 (chemical genetic matrix, 2015)
In all, about 5,500 compounds went through this assay and about 2,000 (36%) were called active. Inconclusive results (about 18%) are left out. No stated cut-off is given here; in the data, active means normalized growth mostly below about 0.91 (no sharp cut-off); inconclusive means no clear call, values can overlap the other calls; inactive means mostly above about 0.92. This is one part of the list.

Assay: chemical genetic growth profiling, strain panel (AID 1159580);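 further: tested at 20 µM; growth read once vehicle control cultures reached saturation at 30 °C; 1 = growth at the plate median or of vehicle wells; lower values mean less growth of the strain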
Conditions: S. cerevisiae deletion strains, growth OD

Measured: normalized growth

O=S(=O)(c1cccc2c(Cl)cccc12)N1CCCNCC1
inactive: locus YAL040C, strain CLN3, active compounds read low 0.99 | locus YDR363W, strain ESC2, active compounds read low 1 | locus YER002W, strain NOP16, active compounds read low 0.988 | locus YGR078C, strain PAC10, active compounds read low 0.986 | locus YMR263W, strain SAP30, active compounds read low 1 | locus YNL128W, strain TEP1, active compounds read low 1.01 | locus YNL175C, strain NOP13, active compounds read low 1.03 | locus YNL197C, strain WHI3, active compounds read low 1.03 | locus YNL224C, strain SQS1, active compounds read low 1.01 | locus YOR083W, strain WHI5 (second series), active compounds read low 1.02 | locus YPL241C, strain CIN2, active compounds read low 1
